# Inconclusive results are not listed. Where a call stands in place of a potency, no number is given. A number with no mark means an inactive call. Activity calls are given as the source filed them. The call rests on the fitted dose curve; in most records, active means well fitted curve in the direction sought with a large enough effect; inconclusive means small, poorly fitted or top-dose-only effect, or another doubt; inactive means no such curve, though single readings can be large; an effect the other way counts as inactive or inconclusive.
# Key:
# [1] = molecular target: Rap guanine nucleotide exchange factor 3 (Homo sapiens) (UniProt O95398); assay: Confirmatory qHTS for antagonist of cAMP-regulated guanine nucleotide exchange factor 3 (EPAC1) (AID 1645880); details: EPAC1 Rap1B-BODIPY-GDP exchange, fluorescence; activity, negative = inhibition: at 115 µM (top of the series); further: nearly all actives have a fitted effect of over 55% in size; further: potency means the concentration at half of the fitted maximal effect
# Outline: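 Released BODIPY-GDP fluoresces less than Rap1-bound BODIPY-GDP; the signal is followed at 480/540 nm at 5-min intervals over 30 min, after 5 min at room temperature. Reactions contain 100 nM EPAC1, 250 nM RAP1B-BODIPY-GDP and 50 uM GDP; results are normalized to ATA and DMSO.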
# [2] = molecular target: Rap guanine nucleotide exchange factor 3 (Homo sapiens) (UniProt O95398); assay: Confirmatory qHTS for agonist of cAMP-regulated guanine nucleotide exchange factor 3 (EPAC1) (AID 1645881); further: nearly all actives have a fitted effect of over 75% in size; further: potency means the concentration at half of the fitted maximal effect
# [3] = molecular target: Rap guanine nucleotide exchange factor 3 (Homo sapiens) (UniProt O95398); assay: Counterscreen qHTS for antagonist of cAMP-regulated guanine nucleotide exchange factor 3 (EPAC1) (AID 1645888)
# Outline: (§1)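 Measured: fluorescence of BODIPY-GDP bound to Rap1B, which falls as exchange proceeds. Conditions include 50 uM competing GDP, 5 and 30 min reads, and a later cAMP challenge for antagonist detection.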
# [4] = molecular target: Tumor susceptibility gene 101 protein (Homo sapiens) (UniProt Q99816); assay: qHTS Assay for Iinhibitors of HIV-1 Budding by Blocking the Interaction of PTAP/TSG101: Hit Validation (AID 651600); further: nearly all actives have a fitted effect of over 70% in size; further: potency means the concentration at half of the fitted maximal effect
# Outline: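 Displacement of a FITC-labeled PTAP-motif peptide (50 nM) from the Tsg101 binding domain (10 uM) was monitored by fluorescence polarization after a 20 min room-temperature incubation.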
# [5] = molecular target: Rap guanine nucleotide exchange factor 4 (Homo sapiens) (UniProt Q8WZA2); assay: Confirmatory qHTS for antagonist of cAMP-regulated guanine nucleotide exchange factor 4 (EPAC2) (AID 1645885); further: nearly all actives have a fitted effect of over 25% in size; further: potency means the concentration at half of the fitted maximal effect
# [6] = molecular target: Rap guanine nucleotide exchange factor 3 (Homo sapiens) (UniProt O95398); assay: Counterscreen qHTS for agonist of cAMP-regulated guanine nucleotide exchange factor 3 (EPAC1) (AID 1645889); further: potency means the concentration at half of the fitted maximal effect; nearly all actives have a fitted effect of over 40% in size
# Outline: as §1
# Rap guanine nucleotide exchange factor 4 (Homo sapiens), sequence (Q8WZA2 whole entry, looked up): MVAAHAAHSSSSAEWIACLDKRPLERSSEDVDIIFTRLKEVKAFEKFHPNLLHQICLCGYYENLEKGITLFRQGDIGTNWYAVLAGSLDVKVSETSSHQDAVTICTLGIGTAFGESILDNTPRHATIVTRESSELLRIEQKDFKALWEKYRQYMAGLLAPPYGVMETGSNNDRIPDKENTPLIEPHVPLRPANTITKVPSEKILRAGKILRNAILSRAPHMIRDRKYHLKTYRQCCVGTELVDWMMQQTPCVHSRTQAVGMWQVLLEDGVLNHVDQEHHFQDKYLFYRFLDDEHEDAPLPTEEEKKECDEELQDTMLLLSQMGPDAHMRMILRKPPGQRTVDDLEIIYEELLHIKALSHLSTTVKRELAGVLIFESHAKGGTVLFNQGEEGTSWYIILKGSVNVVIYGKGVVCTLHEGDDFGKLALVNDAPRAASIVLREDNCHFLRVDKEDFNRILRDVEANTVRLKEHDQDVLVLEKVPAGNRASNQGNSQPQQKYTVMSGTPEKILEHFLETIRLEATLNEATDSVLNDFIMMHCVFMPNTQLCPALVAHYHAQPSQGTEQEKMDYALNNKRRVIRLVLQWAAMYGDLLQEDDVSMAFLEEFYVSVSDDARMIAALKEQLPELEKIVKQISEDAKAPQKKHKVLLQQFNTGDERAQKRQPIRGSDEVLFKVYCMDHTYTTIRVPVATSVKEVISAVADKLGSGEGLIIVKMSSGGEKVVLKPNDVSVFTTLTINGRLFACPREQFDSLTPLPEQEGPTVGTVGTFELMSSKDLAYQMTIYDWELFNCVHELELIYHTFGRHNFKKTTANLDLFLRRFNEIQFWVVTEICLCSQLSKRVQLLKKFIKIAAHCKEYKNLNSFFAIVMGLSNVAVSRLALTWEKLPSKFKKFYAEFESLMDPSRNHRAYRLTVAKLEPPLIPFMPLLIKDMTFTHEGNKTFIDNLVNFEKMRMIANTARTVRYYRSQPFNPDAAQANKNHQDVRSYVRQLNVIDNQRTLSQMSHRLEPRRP
# Tumor susceptibility gene 101 protein (Homo sapiens), sequence (Q99816 whole entry, looked up, the tested form may be a part): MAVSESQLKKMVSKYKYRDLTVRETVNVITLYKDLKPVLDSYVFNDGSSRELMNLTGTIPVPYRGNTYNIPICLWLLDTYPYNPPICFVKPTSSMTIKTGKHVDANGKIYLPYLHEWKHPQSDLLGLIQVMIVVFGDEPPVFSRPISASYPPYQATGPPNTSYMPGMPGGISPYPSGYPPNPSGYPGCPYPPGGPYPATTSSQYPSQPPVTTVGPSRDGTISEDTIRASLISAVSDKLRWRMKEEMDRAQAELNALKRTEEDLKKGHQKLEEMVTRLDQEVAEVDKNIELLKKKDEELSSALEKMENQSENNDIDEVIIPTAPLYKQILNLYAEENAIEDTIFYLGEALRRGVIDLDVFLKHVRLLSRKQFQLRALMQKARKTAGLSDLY
# Rap guanine nucleotide exchange factor 3 (Homo sapiens), sequence (O95398 whole entry, looked up): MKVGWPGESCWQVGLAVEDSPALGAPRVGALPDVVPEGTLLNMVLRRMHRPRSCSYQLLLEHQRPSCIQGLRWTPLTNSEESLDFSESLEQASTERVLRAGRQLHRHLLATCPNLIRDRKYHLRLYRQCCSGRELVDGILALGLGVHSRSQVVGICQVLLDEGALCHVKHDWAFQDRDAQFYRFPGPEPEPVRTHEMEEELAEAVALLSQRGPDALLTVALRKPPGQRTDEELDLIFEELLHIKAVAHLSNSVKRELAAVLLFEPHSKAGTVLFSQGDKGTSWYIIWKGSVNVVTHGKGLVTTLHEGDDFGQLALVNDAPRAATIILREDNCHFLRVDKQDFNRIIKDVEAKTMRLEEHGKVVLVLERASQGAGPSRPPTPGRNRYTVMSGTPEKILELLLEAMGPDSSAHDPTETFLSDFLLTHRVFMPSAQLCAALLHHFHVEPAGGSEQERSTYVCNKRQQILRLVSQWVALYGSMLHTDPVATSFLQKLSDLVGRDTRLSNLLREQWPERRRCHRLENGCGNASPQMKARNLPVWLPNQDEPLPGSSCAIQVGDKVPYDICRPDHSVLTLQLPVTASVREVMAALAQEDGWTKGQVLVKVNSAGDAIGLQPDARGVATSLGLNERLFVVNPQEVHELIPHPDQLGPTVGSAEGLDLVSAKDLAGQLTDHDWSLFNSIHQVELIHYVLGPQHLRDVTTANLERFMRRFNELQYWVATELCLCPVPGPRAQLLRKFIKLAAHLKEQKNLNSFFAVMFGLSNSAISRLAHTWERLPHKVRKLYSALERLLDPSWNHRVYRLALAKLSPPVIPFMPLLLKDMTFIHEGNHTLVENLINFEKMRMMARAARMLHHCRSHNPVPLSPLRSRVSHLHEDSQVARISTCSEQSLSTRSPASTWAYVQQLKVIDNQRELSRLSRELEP
structure (smiles),measurement,setting,value
COc1ccc(C2CC(=O)Oc3cc(C)cc(C)c32)cc1 (stereo not drawn),Potency,[1],inactive
same,Potency,[2],inactive
same,Potency,[3],inactive
C=C(C)Cn1c(C)cc(C)c(S(=O)(=O)c2ccccc2C)c1=O,Potency,[1],inactive
same,Potency,[2],inactive
same,"activity change, negative = inhibition",[3],-6.66% [at 30.8 µM]
O=C1CSC(=Nc2ccccc2)N1Cc1ccccc1,Potency,[1],inactive
same,Potency,[2],inactive
same,Potency,[3],inactive
COc1cc(NC(C)=O)ccc1-c1cc2ccccc2oc1=O,Potency,[1],inactive
same,Potency,[2],inactive
same,Potency,[3],inactive
COc1ccc(/C=C/C(=O)c2ccc(Cl)cc2)c(OC)c1,Potency,[1],inactive
same,Potency,[2],inactive
same,Potency,[3],inactive
COc1cnc(-c2ccccc2)nc1Sc1ccccc1,Potency,[1],inactive
same,Potency,[2],inactive
same,Potency,[3],inactive
CCOc1nc(-c2ccccc2Cl)nc2ccccc12,Potency,[1],inactive
same,Potency,[2],inactive
same,Potency,[3],inactive
CC(=O)N1N=C2c3ccccc3CCC2C1c1cccs1 (stereo not drawn),Potency,[1],inactive
same,Potency,[2],inactive
same,"activity change, negative = inhibition",[3],-17.6% [at 30.8 µM]
COc1ccc(S(=O)(=O)Nc2ncccc2C)c2ccccc12,Potency,[1],inactive
same,Potency,[2],inactive
same,Potency,[3],inactive
Nc1cccc2c(O)cc(S(=O)(=O)O)cc12,Potency,[4],18.3 µM (active)
same,Potency,[1],13.5 µM (active)
same,Potency,[2],50.1 µM (active)
same,Potency,[5],0.757 µM (active)
same,Potency,[3],inactive
same,Potency,[6],79.4 µM (active)
O=c1ccc(NS(=O)(=O)c2ccc(Cl)cc2)cn1Cc1ccc(Cl)c(Cl)c1,Potency,[1],75.7 µM (active)
same,Potency,[2],inactive
same,Potency,[3],inactive
COC(=O)[C@@H]1CC[C@@](C)(c2ccc(OC)cc2)C1(C)C,Potency,[1],inactive
same,Potency,[2],inactive
same,"activity change, negative = inhibition",[3],8.1% [at 30.8 µM]
Cc1cc2ccccn2c1C(=O)c1ccc(F)cc1,Potency,[1],inactive
same,Potency,[2],inactive
same,Potency,[3],inactive
O=C(O)c1ccccc1-c1ccc(/C=C/c2cc(C(F)(F)F)[nH]c(=O)n2)o1,Potency,[4],inactive
same,Potency,[1],inactive
same,Potency,[2],89.1 µM (active)
same,Potency,[5],inactive
same,"activity change, negative = inhibition",[3],309% [at 30.8 µM]
CCCCn1nnnc1C(c1cc2ccccc2o1)N1CCCC1 (stereo not drawn),Potency,[1],inactive
same,Potency,[2],inactive
same,Potency,[3],inactive
COc1ccc(Cl)cc1NC(=O)CN1c2ccccc2CC1C (stereo not drawn),Potency,[1],inactive
same,Potency,[2],inactive
same,Potency,[3],inactive
CCN(CC)c1ccc(/C=c2\sc3nc4ccccc4n3c2=O)c(O)c1,Potency,[4],inactive
same,Potency,[1],inactive
same,Potency,[2],inactive
same,Potency,[5],inactive
same,Potency,[3],inactive
same,Potency,[6],56.2 µM (active)
C=CCN(CC=C)Cc1cc(=O)oc2cc(C)cc(C)c12,Potency,[1],inactive
same,Potency,[2],inactive
same,"activity change, negative = inhibition",[3],-4% [at 30.8 µM]
COc1ccc2ccc3c(c2c1)N=C[C@]1(O3)N(C)c2ccccc2C1(C)C,Potency,[1],inactive
same,Potency,[2],inactive
same,Potency,[3],inactive
COc1ccccc1N(C)c1cc2c(c3c1ccn3C)C1CCC2O1 (stereo not drawn),Potency,[1],inactive
same,Potency,[2],inactive
same,Potency,[3],inactive
